# Data published in PubChem BioAssay (Tox21).
# Inconclusive results are not listed. The source made the active and inactive calls. The call rests on the fitted dose curve; in most records, active means well fitted cell-killing curve with a large enough effect in the repeat runs; inconclusive means weak or mixed curves, or effect the other way; inactive means flat fitted curve, though single readings scatter.
# Test: cAMP Responsive Elements (CRE) small molecule antagonists, cell-based qHTS assay: qHTS cell viability counter screen (AID 2060913); further: nearly all actives have a fitted effect of over 40% in size
# Settings: CRE-bla HEK293T viability, CellTiter-Glo luminescence, 5 h; series mostly up to 92.4 µM; viability change, negative = cytotoxic: at the top concentration
# Summary of the method: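 CRE-bla HEK293T cells were seeded in assay medium with 10% dialyzed FBS, incubated 18 hrs at 37 C, then exposed to compounds plus 0.25 uM final NKH477 for 3 hrs. Viability was read by CellTiter-Glo luminescence after 30 min, in the same wells.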
# On the % scale 0 is the no-effect control and ±100 the full control effect.
Structure (SMILES),"viability change, negative = cytotoxic",Potency
CCCC(C)c1ccccc1O (centres undefined),-12.3% (inactive),
COc1ccc2cc3[n+](cc2c1OC)CCc1cc2c(cc1-3)OCO2,,inactive
Nc1ccc(S(=O)(=O)NCc2ccccc2)cc1,0.432% [at 42.5 µM] (inactive),
CCN(Cc1cccc(S(=O)(=O)O)c1)c1ccc(C(=C2C=CC(=[N+](CC)Cc3cccc(S(=O)(=O)O)c3)C=C2)c2ccc(O)cc2S(=O)(=O)[O-])cc1,-29.6% [at 42.5 µM] (inactive),
Nc1cccc2c(N)cccc12,17.8% (inactive),
CC(C)=CCOc1ccc(/C=C/C(=O)c2ccc(OCC=C(C)C)cc2OCC(=O)O)cc1,5.02% [at 42.5 µM] (inactive),
O=C(Nc1ccc(Cl)c(Cl)c1)C1CC1,-9.05% [at 42.5 µM] (inactive),
CCO,15.8% (inactive),
Oc1ccc2ccccc2c1N=Nc1ccccc1,,inactive
CO/N=C1\CN(c2nc3c(cc2F)c(=O)c(C(=O)O)cn3C2CC2)CC1CN (centres undefined),-0.36% [at 42.5 µM] (inactive),
CN(C)CCCN1c2ccccc2Sc2ccccc21,-3.7% [at 42.5 µM] (inactive),
O=C(O)[C@H](O)[C@@H](O)[C@H](O)[C@H](O)CO,14.1% (inactive),
CCOCCOC(=O)/C=C/c1ccc(OC)cc1,3% [at 42.5 µM] (inactive),
Cc1c(O)cccc1O,-0.459% (inactive),
CC=C(Cl)Cl,4.8% (inactive),
O=C(Nc1ccccc1)OCC(CN1CCCCC1)OC(=O)Nc1ccccc1 (centres undefined),-0.391% [at 42.5 µM] (inactive),
CC(C)(C)C1=CC(=O)C=C(C(C)(C)C)C1=O,-3.69% (inactive),
CCCCCCCOC(=O)c1ccccc1C(=O)OCCCCCCC,-0.214% (inactive),
CC(C)=CCC[C@H](C)CC=O,-11.7% (inactive),
O=C1c2ccccc2C(=O)N1CO,-4.79% (inactive),

Structure (SMILES),"viability change, negative = cytotoxic",Potency
C=CCCCC,0.654% (inactive),
CC1=NN(c2ccc(C(=O)O)cc2)C(=O)C1,1.68% (inactive),
CC(=O)c1ccc(OCC(=O)N2CCCCC2)cc1,8.2% [at 42.5 µM] (inactive),
CN1CCCN(C(c2ccccc2)c2ccc(Cl)cc2)CC1 (centres undefined),-9.01% [at 42.5 µM] (inactive),
CC(=O)Nc1ccc(S(=O)(=O)Cl)cc1,15.3% (inactive),
N[C@@H](COP(=O)(O)O)C(=O)O,4.6% [at 18.9 µM] (inactive),
Cc1c(Cl)cccc1Cl,6.98% (inactive),
O=C(Nc1ccc2c(O)c(N=Nc3ccc(N=Nc4ccc(S(=O)(=O)O)cc4)cc3)c(S(=O)(=O)O)cc2c1)c1ccccc1,-2.34% (inactive),
Cc1cccc(C)c1OCC(C)N (centres undefined),-0.173% [at 42.5 µM] (inactive),
CC(=O)Nc1ccc(OCC(O)CNC(C)C)cc1 (centres undefined),-0.581% [at 42.5 µM] (inactive),
[Cu+],-5.67% (inactive),
CS(=O)(=O)c1ccc([C@@H](C[C@H]2CCC(=O)C2)C(=O)Nc2cnccn2)cc1Cl,-3.24% (inactive),
Nc1ccccc1O,2.63% (inactive),
CSCC[C@H](NC(=O)[C@H](Cc1c[nH]c2ccccc12)NC(=O)CCNC(=O)OC(C)(C)C)C(=O)N[C@@H](CC(=O)O)C(=O)N[C@@H](Cc1ccccc1)C(N)=O,12.1% [at 42.5 µM] (inactive),
CC1CCCCN1CCCOC(=O)c1ccc(OC2CCCCC2)cc1 (centres undefined),-12.6% [at 42.5 µM] (inactive),
Cc1ccc(C(C)OC(=O)C2(C)CCC(C(=O)O)C2(C)C)cc1 (centres undefined),1.43% [at 42.5 µM] (inactive),
Cc1ncc([N+](=O)[O-])n1CC(O)CCl (centres undefined),-0.776% [at 42.5 µM] (inactive),
NCCNc1cccc2ccccc12,,inactive
O=C(O)c1cccc(N(Cc2cccnc2)c2ccc(OC(F)F)c(OC(F)F)c2)c1,-0.773% (inactive),
